Composite z-score and z-score data for 13 molecules are collected here from PubChem BioAssay.

Calls of active or inactive are those of the source.

Experiment [1] is described as follows: small molecules captured by biotinylated probe aFSTL3 – biochemical, small-molecule microarray, fluorescence 635/667, stem cell growth factor project, primary screen (AID 1064).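 Note: measures binding of the biotinylated anti-FSTL3 antibody to printed compounds.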 To be noted: higher = more signal.
Experiment [2] can be described thus: binders from COS7 lysate, DM2A8 probe, primary screen, torsin A project, cell lysate, small-molecule microarray, fluorescence 635/667 (AID 1065). The note with it: higher = more signal, COS7 lysate expressing mutant human TOR1A.
Experiment [3] can be described thus: small molecules captured by biotinylated probe aFGF2 – biochemical, small-molecule microarray, fluorescence 635/667, stem cell growth factor project, primary screen (AID 1067).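 Note: measures binding of biotinylated aFGF2 protein to printed compounds on slides; z-score merges feature fluorescence and signal-to-noise across triplicate slides.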 To be noted: higher = more signal.
Experiment [4] in a line: small molecules captured by biotinylated probe aFGF10 – biochemical, small-molecule microarray, fluorescence 635/667, stem cell growth factor project, primary screen (AID 1071).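 Note: score merges 667 nm spot intensity and signal to noise from triplicate slides.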 To be noted: higher = more signal.
The target in experiment [5] is Neurogenic locus notch homolog protein 2 (Homo sapiens) (UniProt Q04721). The experiment can be described thus: small molecules binding Notch2 protein – biochemical, small-molecule microarray, 635 nm fluorescence, stem cell growth factors, primary screen (AID 1073). The note with it: higher = more signal.
Experiment [6] concerns the target Pro-neuregulin-1, membrane-bound isoform (Homo sapiens) (UniProt Q02297). The experiment in a line: small molecules binding neuregulin-1 protein – biochemical, small-molecule microarray, fluorescence 635/667, psychiatric disease protein project, primary screen (AID 1075).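 Note: score combines 667 nm spot fluorescence with signal to noise.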 The note with it: NRG1 binding, 635 nm fluorescence, higher = more signal.
Experiment [7] concerns Neuregulin-1 EGF-like domain. The experiment in a line: small molecules binding NRG1 EGF domain – biochemical, small-molecule microarray, 635 nm fluorescence, primary screen (AID 1081).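 Note: binding of the protein to compounds printed on small-molecule microarray slides.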 The note with it: higher = more signal.
Experiment [8] is described as follows: FRG1 expression reporter modulators in myotubes – cell-based, C2C12 myotubes, firefly/Renilla luciferase, luminescence, FRG1 inhibition for FSHD, primary screen (AID 1084). The note with it: FRG1 promoter luciferase, higher = more signal, called active from +8 up or from −8 down.
The nature of experiment [9]: small molecules captured by biotinylated probe aFST – biochemical, small-molecule microarray, fluorescence 635/667, stem cell growth factor project, primary screen (AID 1086).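 Note: score merges 667 nm fluorescence with signal-to-noise of each printed compound spot.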 The note with it: higher = more signal.
Experiment [10] is described as follows: binders of probe aHhip on microarray, primary screen, stem cell growth factor project, biochemical, small-molecule microarray, fluorescence 635/667 (AID 1087).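 Note: score merges spot fluorescence at 667nm with spot signal to noise ratio.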 To be noted: higher = more signal.

Sequence of Pro-neuregulin-1, membrane-bound isoform (Homo sapiens) (Q02297 whole entry, looked up, the tested form may be a part, canonical isoform): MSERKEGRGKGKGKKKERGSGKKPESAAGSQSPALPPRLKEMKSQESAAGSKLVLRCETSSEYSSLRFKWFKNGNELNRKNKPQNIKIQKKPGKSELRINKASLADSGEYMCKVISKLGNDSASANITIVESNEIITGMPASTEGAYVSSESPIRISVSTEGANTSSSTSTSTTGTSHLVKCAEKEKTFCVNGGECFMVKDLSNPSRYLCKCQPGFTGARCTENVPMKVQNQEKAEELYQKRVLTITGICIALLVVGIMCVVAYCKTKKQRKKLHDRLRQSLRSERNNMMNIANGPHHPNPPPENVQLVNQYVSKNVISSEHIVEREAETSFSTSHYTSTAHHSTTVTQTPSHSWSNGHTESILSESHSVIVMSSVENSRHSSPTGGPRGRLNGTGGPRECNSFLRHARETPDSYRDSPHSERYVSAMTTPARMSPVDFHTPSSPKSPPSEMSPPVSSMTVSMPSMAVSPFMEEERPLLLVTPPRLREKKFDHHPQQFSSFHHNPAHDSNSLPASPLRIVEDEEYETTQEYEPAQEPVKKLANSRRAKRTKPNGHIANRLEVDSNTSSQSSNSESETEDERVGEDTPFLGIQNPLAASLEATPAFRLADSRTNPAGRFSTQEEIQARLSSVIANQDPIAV
Sequence of Neurogenic locus notch homolog protein 2 (Homo sapiens) (Q04721 whole entry, looked up, canonical isoform): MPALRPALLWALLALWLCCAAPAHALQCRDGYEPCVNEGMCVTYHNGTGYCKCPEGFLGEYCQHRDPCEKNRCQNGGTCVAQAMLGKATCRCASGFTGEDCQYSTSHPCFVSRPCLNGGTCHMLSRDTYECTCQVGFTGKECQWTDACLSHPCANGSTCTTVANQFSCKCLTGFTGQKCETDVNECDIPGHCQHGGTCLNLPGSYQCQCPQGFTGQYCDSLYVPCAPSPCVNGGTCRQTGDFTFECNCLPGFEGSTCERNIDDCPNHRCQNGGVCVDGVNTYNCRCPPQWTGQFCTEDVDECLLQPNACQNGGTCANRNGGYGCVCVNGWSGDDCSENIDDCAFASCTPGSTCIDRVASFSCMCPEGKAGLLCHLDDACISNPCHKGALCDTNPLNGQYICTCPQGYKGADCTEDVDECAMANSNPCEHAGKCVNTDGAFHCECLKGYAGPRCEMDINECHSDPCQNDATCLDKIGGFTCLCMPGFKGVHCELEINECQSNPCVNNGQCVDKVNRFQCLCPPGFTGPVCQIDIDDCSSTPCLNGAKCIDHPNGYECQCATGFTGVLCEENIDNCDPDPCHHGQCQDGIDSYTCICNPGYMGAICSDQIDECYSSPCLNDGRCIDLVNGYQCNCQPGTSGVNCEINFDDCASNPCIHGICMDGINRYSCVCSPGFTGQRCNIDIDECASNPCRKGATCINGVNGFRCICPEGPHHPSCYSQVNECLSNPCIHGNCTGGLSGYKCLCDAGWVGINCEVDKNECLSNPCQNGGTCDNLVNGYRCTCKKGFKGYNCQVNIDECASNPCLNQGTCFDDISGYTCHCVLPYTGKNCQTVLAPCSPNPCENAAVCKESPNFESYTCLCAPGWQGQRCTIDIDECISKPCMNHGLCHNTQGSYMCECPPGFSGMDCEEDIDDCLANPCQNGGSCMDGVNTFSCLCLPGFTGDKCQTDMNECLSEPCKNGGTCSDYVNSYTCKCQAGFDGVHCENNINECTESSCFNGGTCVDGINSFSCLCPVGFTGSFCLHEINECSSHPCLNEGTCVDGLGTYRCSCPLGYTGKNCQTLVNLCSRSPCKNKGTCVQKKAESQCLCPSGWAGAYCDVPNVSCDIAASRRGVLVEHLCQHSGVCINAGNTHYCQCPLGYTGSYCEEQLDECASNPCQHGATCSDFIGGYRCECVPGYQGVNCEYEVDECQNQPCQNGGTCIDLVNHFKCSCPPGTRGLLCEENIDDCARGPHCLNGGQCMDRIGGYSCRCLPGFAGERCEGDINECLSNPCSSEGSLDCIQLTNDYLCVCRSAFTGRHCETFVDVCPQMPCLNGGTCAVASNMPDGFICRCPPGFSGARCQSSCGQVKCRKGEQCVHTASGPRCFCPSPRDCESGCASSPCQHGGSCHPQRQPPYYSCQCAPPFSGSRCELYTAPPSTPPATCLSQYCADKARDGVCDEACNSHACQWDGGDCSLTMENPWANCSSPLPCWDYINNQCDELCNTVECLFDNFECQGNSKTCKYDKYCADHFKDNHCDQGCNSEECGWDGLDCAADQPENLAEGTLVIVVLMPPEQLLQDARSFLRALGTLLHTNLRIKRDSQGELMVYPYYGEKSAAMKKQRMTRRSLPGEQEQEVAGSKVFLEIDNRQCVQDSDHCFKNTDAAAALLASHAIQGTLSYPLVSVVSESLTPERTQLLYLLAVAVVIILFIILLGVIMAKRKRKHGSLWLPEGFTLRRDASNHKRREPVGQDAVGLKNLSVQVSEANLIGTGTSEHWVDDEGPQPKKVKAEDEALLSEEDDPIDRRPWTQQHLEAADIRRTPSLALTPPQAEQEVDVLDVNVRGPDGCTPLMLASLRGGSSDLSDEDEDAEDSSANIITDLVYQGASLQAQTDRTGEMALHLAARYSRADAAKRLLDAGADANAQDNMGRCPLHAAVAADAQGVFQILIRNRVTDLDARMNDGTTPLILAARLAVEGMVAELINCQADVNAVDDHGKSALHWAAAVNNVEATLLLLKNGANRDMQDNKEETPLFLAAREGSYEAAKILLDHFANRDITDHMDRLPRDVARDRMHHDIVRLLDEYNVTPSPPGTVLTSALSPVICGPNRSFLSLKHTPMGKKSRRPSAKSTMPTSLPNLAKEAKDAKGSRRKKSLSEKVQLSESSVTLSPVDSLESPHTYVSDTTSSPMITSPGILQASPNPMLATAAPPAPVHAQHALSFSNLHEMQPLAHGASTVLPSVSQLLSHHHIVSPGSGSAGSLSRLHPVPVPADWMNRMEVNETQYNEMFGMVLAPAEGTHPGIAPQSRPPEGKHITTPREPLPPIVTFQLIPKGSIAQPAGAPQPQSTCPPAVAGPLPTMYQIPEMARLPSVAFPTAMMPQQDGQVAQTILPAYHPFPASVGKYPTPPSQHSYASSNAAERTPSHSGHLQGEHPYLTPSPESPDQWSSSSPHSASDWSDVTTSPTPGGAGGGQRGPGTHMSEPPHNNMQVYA

In the case of `CCOC(=O)[C@H](Cc1ccccc1)NC(=O)CCC1CC(OC(=O)NCCc2ccc(F)cc2)CC2(CCCC(COC(=O)NCC(c3ccccc3)c3ccccc3)O2)O1` (stereo not given in full), the composite z-score in [1] was -0.183; in [2], 0.0877; in experiment [3], -0.0785; in [4] it was 0.627; in experiment [5] it was 0.823; in experiment [6], 0.852. In addition, the composite z-score turned out to be 0.919 in experiment [7], 0.486 in experiment [9] and 0.0053 in experiment [10]. Besides, the z-score in [8] was 2.14 (inactive).
Regarding `C#C[C@@H]1Oc2ccccc2S(=O)(=O)N2CCC[C@H]12`, the composite z-score was -0.311 in [1]; 0.143 in experiment [2]; -0.114 in experiment [3]; 0.0728 in experiment [4]; 0.133 in experiment [5]; -0.206 in experiment [6]. In addition, the results for the composite z-score in experiment [7], in experiment [9] and in [10] were -0.113, 0.214 and -0.0596, respectively. Also, in [8], the z-score was -0.587 (inactive).
With `COCCOC(=O)N1C(=O)[C@@]2(c3cc(C#CC4(O)CCCCCC4)ccc31)[C@H](c1ccc(OCCO)cc1)N1[C@H](c3ccccc3)[C@H](c3ccccc3)OC(=O)[C@H]1[C@@H]2C(=O)NC[C@H](O)c1ccccc1`, the composite z-score was -0.0536 in experiment [1]; 1.11 in experiment [2]; -0.0444 in experiment [3]; 0.66 in [4]; 0.837 in experiment [5]; 1.55 in [6]. Moreover, the composite z-score in [7] was 1.13; in experiment [9], 0.29; in experiment [10], -0.0994. Moreover, in experiment [8], the z-score is -0.294 (inactive).
For the molecule `CC(C)CON=C1C[C@@H](O)[C@@H](O)[C@@H]2[C@@H]3C(=O)N(Cc4ccccc4)C(=O)[C@@H]3CC[C@@H]12`, the composite z-score in experiment [1] is -0.404; in [2], 0.129; in [3], -0.141; in [4] it was 0.256; in [5], 0.455; in experiment [6], -0.344. Further, the composite z-score in [7] is 0.211; in experiment [9], -0.313; in [10], -0.199. The z-score in experiment [8] was 0.166 (inactive).
In the case of `CO[C@H]1O[C@H](CO)[C@@H](OC(=O)Nc2ccc(C#N)cc2)[C@H](OC(=O)c2cc3ccccc3[nH]2)[C@H]1OC(=O)c1cc2ccccc2[nH]1`, the composite z-score in experiment [1] was determined as 0.0407; in [2] it was 1.3; in [3], 0.062; in experiment [4], 1.16; in [5] it was 1.04; in experiment [6], 1.75. For the same molecule, the composite z-score was 1.24 in experiment [7], 0.462 in experiment [9] and -0.0645 in experiment [10]. Besides, the z-score in experiment [8] was -1.79 (inactive).
Take `C[C@H](c1ccccc1)N1C(=O)[C@H]2[C@@H]3C(=CC[C@H]2C1=O)C(=O)[C@H]1O[C@H]1[C@H]3O`: the composite z-score in experiment [1] was -0.518; in experiment [2], 0.34; in experiment [3], -0.135; in [4], 0.134; in experiment [5], 0.582; in experiment [6], -0.198. The composite z-score in [7] is -0.133; in experiment [9] it was 0.128; in experiment [10], -0.289. In [8], the z-score was 14.4 (active).
In the case of `N#Cc1ccc(NN2C(C(O)c3cccc4ccccc34)C=CC3C(=O)N(c4ccccc4)C(=O)C32)cc1` (stereo not given), the composite z-score in experiment [1] was -0.0622; in [2], -0.182; in [3] it was 0.158; in experiment [4], 0.829; in experiment [5] it was 1.65; in experiment [6], 1.63. For the same molecule, the composite z-score in experiment [7] was determined as 1.21; in [9], 0.889; in experiment [10] it was 0.0695. The z-score in experiment [8] was 0.025 (inactive).
`O=C1[C@H]2[C@H]3[C@H](O)[C@H](O)CC(=NO[C@@H]4O[C@H](CO)[C@@H](O)[C@H](O)[C@H]4O)[C@H]3CC[C@H]2C(=O)N1Cc1ccc2c(c1)OCO2`: the composite z-score in experiment [1] was 0.606; in experiment [2], 1.53; in experiment [3], -0.104; in [4] it was -0.103; in experiment [5], -0.475; in [6] it was 0.266. The composite z-score in experiment [7] was 0.592; in experiment [9], 0.319; in experiment [10], -0.132. The z-score in [8] was -0.0585 (inactive).
`Cc1ccc(S(=O)(=O)N[C@@H]2COC(=O)[C@H](C)COC(=O)CC=C[C@H]2C)cc1`: the composite z-score in experiment [1] was -0.618; in [2], 0.133; in experiment [3] it was -0.121; in experiment [4] it was 0.305; in experiment [5] it was -0.0058; in [6], -0.0185. For the same molecule, the composite z-score in experiment [7] is -0.228; in experiment [9] it was -0.0468; in experiment [10], 0.176. Besides, in experiment [8], the z-score is -0.564 (inactive).
On to `CS(=O)(=O)CCOC(=O)C1=CC(CCCO)=CC(c2cccs2)N(Cc2cccc(OC(F)(F)F)c2)C=C1C(=O)OCCS(C)(=O)=O` (stereo not given), for which the composite z-score in [1] was -0.215; in [2], 1.76; in experiment [3], -0.0753; in [4], 0.0557; in [5] it was 1.14; in experiment [6] it was 1.8. The composite z-score is 1.14 in experiment [7], 0.425 in experiment [9] and -0.191 in experiment [10]. Also, the z-score in experiment [8] was -0.176 (inactive).
In the case of `Cc1cc2c(nc1C)CCCN2CC(O)CN1CCN(C)CC1` (stereo not given), the composite z-score was 0.499 in experiment [1]; 0.382 in experiment [2]; 0.0138 in [3]; 0.575 in experiment [4]; 0.273 in experiment [5]; 0.462 in experiment [6]. In addition, the composite z-score amounted to 0.346 in experiment [7], 0.758 in experiment [9] and 0.744 in experiment [10]. Also, the z-score in [8] is -0.323 (inactive).
As to `CC(=O)OC[C@H]1O[C@H](CCON=C(C)CCC(=O)OC[C@H]2O[C@H](C#Cc3ccccc3)C=C[C@@H]2Oc2ccc(C)cc2)C=C[C@@H]1OC(C)=O`, the composite z-score is -0.41 in experiment [1]; 0.703 in experiment [2]; -0.12 in [3]; 0.479 in experiment [4]; -0.126 in experiment [5]; 0.0383 in experiment [6]. Further, the composite z-score was 0.359 in [7], 0.265 in experiment [9] and -0.132 in [10]. Further, the z-score in experiment [8] is 0.718 (inactive).
In the case of `CC(C)NC(=O)[C@@]1(C)c2ccccc2C(=O)N(Cc2cc(F)cc(C(F)(F)F)c2)[C@H]1c1ccc(CO)cc1`, the composite z-score in experiment [1] amounted to 0.0059; in [2] it was 0.0214; in [3] it was 0.0368; in [4], 0.888; in [5] it was 1.54; in experiment [6], 0.341. Moreover, the composite z-score was 1.17 in experiment [7], 0.298 in experiment [9] and -0.134 in [10]. Moreover, the z-score in [8] was -1.31 (inactive).
